Data as given in PubChem BioAssay AID463173 (ICCB-Longwood Screening Facility, Harvard Medical School, 2010).
Among all 52,000 compounds or so, about 4,300 (8.3%) were called active. Rule as the data show it: active = survival mostly below about 52% (no sharp cut-off); inactive = mostly above about 56%. The list comes from a sample in which actives are over-represented; it also holds similar structures and randomly drawn compounds.

tested on: DeltatarO mutant; experiment: growth inhibition of S. aureus wild type versus tarO mutant, primary screen, teichoic acid synthesis inhibitors, RN4220, OD600 (AID 463173); details: OD600, 18 h, active compounds read low, screened at 18.75 µg/mL (by protocol)

SMILES	survival
O=C(CSc1nc2cc(C(=O)NC3CCCC3)ccc2c(=O)n1CC1CCCO1)c1cccc(Cl)c1 (stereo not drawn)	20% (active)
CCN(CC)CCCNC(=O)Cn1nc(N2CCN(c3ccccc3OC)CC2)ccc1=O	75% (inactive)
Cc1ccc(-n2ncc3c(=O)n(Cc4cccc(Cl)c4)cnc32)cc1C	91% (inactive)
COc1ccc(-c2cc(C(=O)Oc3cccc(C)c3C)c3ccccc3n2)cc1	31% (active)
Cc1ccc(C)c(Nc2ncnc3c2cnn3-c2ccc(F)cc2)c1	-1% (active)
CC(=O)c1ccc(NC(=O)C2CCN(S(=O)(=O)c3ccc4[nH]c5c(c4c3)CCCCC5)CC2)cc1	94% (inactive)
COc1ccc(-c2cc(C(=O)OCC(=O)c3ccc(C)cc3)c3cccc(Cl)c3n2)cc1	65% (inactive)
Cc1cccc(OC(=O)c2cc(-c3ccc4c(c3)OCCO4)on2)c1	-2% (active)
CCN(CC)C(=O)c1sc(NC(=O)c2nc3ncccn3n2)c(C(=O)OC)c1C	137% (inactive)
CCn1c(=O)c2sccc2n2c(CCC(=O)Nc3ccc(F)cc3)nnc12	82% (inactive)
COc1ccc(N2CCN(C(=O)c3oc4ccccc4c3NC(=O)c3ccccc3OC)CC2)cc1	131% (inactive)
CC(C)c1ccc(CN(Cc2ccco2)c2cnc(S(C)(=O)=O)nc2C(=O)Nc2ccc(F)cc2)cc1	49% (inactive)
COc1ccc(CNC(=O)c2ccc(-c3nc(CSc4ccccc4)c(C)o3)cc2)c(OC)c1	85% (inactive)
Cc1ccc(C(=O)Nc2nnc(S(=O)(=O)N3CCN(c4ccc(F)cc4)CC3)s2)cc1	56% (inactive)
Cn1cnc(S(=O)(=O)N2CCC(C(=O)NCc3ccccc3Cl)CC2)c1	118% (inactive)
CS(=O)(=O)Nc1ccc(-c2nc3ccccc3s2)cc1	48% (inactive)
COc1ccc(Nc2ncnc3c2cnn3C)c(OC)c1	89% (inactive)
CCCCNC(=O)c1cc2c(=O)n3cccc(C)c3nc2s1	150% (inactive)
COc1ccccc1NC(=O)c1sc2ncn(Cc3ccccc3Cl)c(=O)c2c1C	99% (inactive)
Cc1ccc(Nc2cc(C)c(C#N)c3nc4ccccc4n23)c(C)c1	38% (active)
Cc1cc(C)c2c(-n3cccc3)c(C(=O)NCc3cccc(F)c3)sc2n1	66% (inactive)

SMILES	survival
CCOC(=O)CSc1nc2sc3c(c2c(=O)n1-c1ccccc1)CCC(C(C)(C)C)C3 (stereo not drawn)	58% (inactive)
CCOC(=O)c1cnn(-c2cccc(Cl)c2)c1C1CCN(C(=O)OC(C)(C)C)CC1	55% (active)
CCOC(=O)c1cccc(NC(=O)Nc2c(C)n(C)n(-c3ccccc3)c2=O)c1	94% (inactive)
CCn1c(C(=O)N2CCC(C(=O)N3CCN(c4cc(C)ccc4C)CC3)CC2)cc2sccc21	51% (inactive)
Cc1ccc(C)c(C(=O)COC(=O)CCCC(=O)Nc2cc(C(F)(F)F)ccc2Cl)c1	25% (active)
Cc1cc(NC(=O)CSc2ccccc2)no1	88% (inactive)
Cc1ccc(C2=Nc3ccccc3N(CC(=O)NCc3ccccc3Cl)C(=O)C2)cc1C	82% (inactive)
CSc1ccc(NC(=O)C2CCN(c3ncccn3)CC2)cc1	110% (inactive)
CC(C)NC(=O)CCSc1nc(-c2ccc3c(c2)OCO3)cc(C(F)(F)F)n1	57% (inactive)
COc1ccc(CNC(=O)CCC2N=C3c4ccccc4N=C(SCc4cccc(F)c4)N3C2=O)cc1 (stereo not drawn)	117% (inactive)
Cc1cccc(-c2noc(CCCC(=O)NCc3ccco3)n2)c1	42% (active)
CCOc1ccc(C(=O)NC2CCN(C(=O)NCc3ccccc3)CC2)cc1	84% (inactive)
CN(C)c1ccc(CNC(=O)c2cccc(NC(=O)N3CCSc4ncccc43)c2)cc1	94% (inactive)
CC(C)c1ccc2oc(-c3ccc(Cl)c(NC(=O)c4cccs4)c3)nc2c1	5% (active)
COCCN1C(=O)c2[nH]nc(-c3ccccc3O)c2C1c1ccc(OCc2ccccc2)c(OC)c1 (stereo not drawn)	13% (active)
O=C(c1ccccc1Cl)N1CCN(CCc2ccccn2)CC1	52% (inactive)
CCn1nc(-c2ccccc2)c(-c2ccccc2)c(C(=O)Nc2ccc(S(N)(=O)=O)cc2)c1=O	66% (inactive)
COc1ccc(-c2noc(CSc3nnc(C)n3-c3ccc(C)cc3)n2)cc1OC	59% (inactive)
CCn1c(=O)c(C(=O)Nc2ccc(Cl)cn2)c(O)c2ccccc21	95% (inactive)
Cc1ccc(-n2ncc(C(=O)NCCCN3CCCCC3)c2C2CCN(C(=O)OC(C)(C)C)CC2)c(C)c1	46% (active)
CCOc1cc(CNC(=O)CN2CCSc3ccccc32)cc(OCC)c1OCC	85% (inactive)

SMILES	survival
CCN(CC)S(=O)(=O)c1nnc(NC(=O)COc2cccc(C)c2)s1	94% (inactive)
CC(=O)c1cccc(Nc2ccc3cc(S(=O)(=O)N4CCCC4)ccc3n2)c1	101% (inactive)
Cc1sc2ncn(CC(=O)N3CCN(c4ccccc4F)CC3)c(=O)c2c1S(=O)(=O)N1CCC(C)CC1	74% (inactive)
Fc1ccc(N2CCN(c3ncnc4[nH]ncc34)CC2)cc1	95% (inactive)
Cc1ccccc1CNC(=O)CN1C(=O)C2CCCCN2c2ccc(C(=O)N3CCCC3)cc21 (stereo not drawn)	76% (inactive)
Cc1cccc(-c2nc(N3CCN(c4ccc(F)cc4)CC3)c3ccccc3n2)c1	54% (inactive)
CCOc1ccc(CNC(=O)CSc2c3c(nc4cc(Cl)ccc24)CCCC3)cc1	51% (inactive)
Cc1cc(C)c2nc(C)cc(Nc3cccc(C(=O)O)c3)c2c1	70% (inactive)
CCOc1ccc(CCNC(=O)c2cn(-c3ccc(OC)cc3)c(=O)c3ccccc23)cc1OCC	111% (inactive)
COc1ccccc1CNC(=O)CSc1nc(-c2ccc(OC)c(OC)c2)cc(C(F)(F)F)n1	55% (inactive)
CN1c2ccc(Cl)cc2-c2nc(SCC(=O)NCc3ccc(F)cc3)ncc2S1(=O)=O	117% (inactive)
Cc1cccc(OCC(=O)Nc2ccccc2C(=O)OCc2cc(=O)n3ccsc3n2)c1	77% (inactive)
COc1ccccc1OC(C)C(=O)Nc1cccc(-c2nc3ccccc3s2)c1 (stereo not drawn)	37% (active)
COc1ccc2c(CNC3CCC(C)CC3)c(C(=O)O)n(Cc3ccc(F)cc3)c2c1 (stereo not drawn)	70% (inactive)
Cc1cc(C)c(NC(=O)CSc2nc3ccncc3[nH]2)c(C)c1	119% (inactive)
CC1CCN(S(=O)(=O)c2ccc3c(c2)CCN3C(=O)Nc2ccccc2Br)CC1	76% (inactive)
CCc1ccccc1NC(=O)Nc1c[nH]c(=O)[nH]c1=O	75% (inactive)
CCCOc1ccc(C(=O)N2CCC(c3nc4ccccc4s3)CC2)cc1	36% (active)
Cc1cccc(C)c1NS(=O)(=O)c1ccc2c(c1)[C@H]1C=CC[C@H]1[C@@H](c1ccc(Cl)cc1)N2	53% (inactive)
CCCSCCCNC(=O)CN1C(=O)COc2ccc(S(=O)(=O)N3CCCC3)cc21	71% (inactive)
COc1ccc(-c2noc(CCC(=O)N(C)c3cc(Cl)ccc3OC)n2)cc1	26% (active)
